The values that follow come from PubChem BioAssay AID1347383 (Zoeller Lab, School of Medicine, Boston University, 2020).

Activity calls are given as the source filed them.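 How the source made its calls: active means cell survival after UV exposure 2 SD above solvent-only control wells at 10 µM, confirmed on one or two repeats; inactive means the rest.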

The experiment can be described thus: protection of CHO cells from pyrene-fatty acid UV killing, primary screen, phospholipid biosynthesis inhibitor project, ZR-82 cells, Analyticon library, screen 2 (AID 1347383).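 Further: survival reflects blocked phospholipid synthesis cutting uptake of the phototoxic fatty acid; compound and fatty acid exposure 3 h then viability read next day.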 The conditions noted are these: ZR-82 CHO cells, CellTiter Blue, at 10 µM, peroxisome-deficient CHO-K1 variant, with DGAT-1, DGAT-2 and ACAT inhibitors. A general note: Resazurin is reduced to fluorescent resorufin, in cell work by metabolically active cells.
`CC1=C2C=C(CO)C(CO)CCC2(C)CCC1=O` (centres undefined): the outcome was inactive.

`CCC(C)C(=O)OC1CC(C)C=C2C=CC(C)C(CCC(O)CC(O)CC(=O)O)C21` (centres undefined): the result was inactive.

Regarding `O=c1ccc2cc(O)c(O)cc2o1`, the outcome was inactive.

With `COc1c(C)c2c(c(O)c1C/C=C(\C)C(O)CC(=O)O)C(=O)OC2` (centres undefined), the call was inactive.

With `COc1c(C)c2c(c(O)c1C/C=C(\C)CC/C=C(\C)CCC(=O)O)C(=O)OC2`, the compound was called inactive.

On to `Nc1ccccc1CCCCCCC(=O)O`, for which the compound was called inactive.

On to `CC(=O)O[C@H]1CC[C@H](C)[C@@]2(C)[C@H](OC(C)=O)c3c(C)coc3C(=O)[C@H]12`, for which the compound was classed as inactive.

As for `O=C1c2ccccc2C(=O)c2c(O)ccc(O)c21`, the outcome was inactive.

As for `CC1CCC2C(C(=O)O)=CC3C(O)C(C)(C)CC123` (centres undefined), the compound was classed as inactive.

As to `C=C[C@H]1CN2CC[C@H]1C[C@@H]2C(O)c1ccnc2ccc(OC)cc12` (some centres undefined), the call was inactive.

Turning to `COc1cc2c(c3c1C(=O)C[C@@H](C)O3)CCO2`, the outcome was inactive.

In the case of `CC1(C)O[C@]23C[C@H]1C[C@H](OC(=O)c1ccoc1)[C@]2(C)[C@@H](OC(=O)c1ccoc1)CCC3(C)O` (some centres undefined), the outcome was inactive.

As to `C=CC(=C)CCC1(C)C(C)CC(O)C23C(=CC(OC(C)=O)CC12)C(OC)OC3OC(C)=O` (centres undefined), the call was inactive.

With `O=C(O)/C=C/c1ccccc1O`, the compound was classed as inactive.

With `COC(=O)C1=CO[C@@H](C)[C@H]2CN3CCc4c([nH]c5ccccc45)[C@@H]3C[C@H]12`, the outcome was active.

For `O=c1c(O)c(-c2ccc(O)c(O)c2)oc2cc(O)cc(O)c12`, the compound was classed as inactive.

On to `O=C1c2c(O)cc(O)cc2O[C@@H](c2ccc(O)cc2)[C@@H]1O`, for which the outcome was inactive.

For `COc1ccc(CC(C)C(C)Cc2ccc3c(c2)OCO3)cc1OC` (centres undefined), the outcome was inactive.

As for `CNC(=O)Oc1ccc2c(c1)[C@]1(C)CCN(C)[C@@H]1N2C`, the call was inactive.

For the compound `Nc1ccn(C2CC(O)C(CO)O2)c(=O)n1` (centres undefined), the compound was classed as inactive.

With `CCC(C)C(=O)O[C@H]1CCC=C2C=C[C@H](C)[C@H](CC[C@@H](O)C[C@@H](O)CC(=O)O)[C@H]21` (some centres undefined), the compound was classed as inactive.

For `OC[C@H]1O[C@@H](Oc2ccccc2)[C@H](O)[C@@H](O)[C@@H]1O`, the outcome was inactive.

For the compound `CCCc1c(C(=O)O)cc2c(c1O)C(=O)c1c(O)cccc1C2=O`, the outcome was inactive.

In the case of `COc1ccc(OC2OC(COC3OCC(O)C(O)C3O)C(O)C(O)C2O)cc1OC` (centres undefined), the compound was classed as inactive.

As for `CC(O)C(O)c1ccc(OC(C)C(O)c2ccc(O)cc2)cc1` (centres undefined), the result was inactive.

On to `C/C=C(/C(=O)O)N1C(=O)C=C(C)C1=O`, for which the result was inactive.

On to `OC1C(O)C(O)C(O)C(O)C1O` (centres undefined), for which the result was inactive.

Turning to `CC(=O)OC/C(=C\COc1cc(=O)oc2cccc(C)c12)CCC=C(C)C`, the outcome was inactive.

`CC(CO)C1CCC2(C)CC3C(CO)CC(O)C3C(C)(O)CC=C12` (centres undefined): the compound was classed as inactive.

Take `C=C1C(=O)O[C@@H]2C=C(C)[C@@H]3CC[C@@](C)(O)[C@@H]3C[C@H]12`: the compound was classed as inactive.

For `C=C(CO)C(=O)O[C@H]1CC(=C)[C@@H]2CC(=O)[C@H](C)[C@@H]2[C@H]2OC(=O)C(=C)[C@@H]21`, the compound was classed as inactive.

As for `COc1cc(O)c(C(=O)c2c(C)cc(O)cc2OC)c(O)c1`, the compound was classed as inactive.

With `C[N+](C)(C)C(Cc1c[nH]c2ccccc12)C(=O)[O-]` (centres undefined), the call was inactive.

As for `COc1cc(O)cc(O)c1C(=O)c1ccc(O)c(O)c1`, the call was inactive.

Consider `C=C(C)[C@H]1CC[C@]2(C(=O)O)CC[C@]3(C)C(CCC4[C@@]5(C)CCC(=O)C(C)(C)C5CC[C@]43C)C12` (some centres undefined), for which the outcome was inactive.

As to `COc1cc2c(cc1O)C(=O)CC1C(C)(C)C(=O)CCC21C` (centres undefined), the result was inactive.

Consider `CN(/C=C\c1ccccc1)C(=O)/C=C/c1ccccc1`, for which the result was inactive.

With `O=C(O)COC(=O)CCCCCCCO`, the compound was classed as inactive.

As for `O=C(O)c1cc(O)c2c(c1)C(=O)c1cc(O)cc(O)c1C2=O`, the result was inactive.
